Values without a mark were called inactive. The source made the active and inactive calls. Rule as the data show it: active = IC50 below about 3 µM; inactive = the rest.
Experiment: luminescent readout interference, potency – biochemical, luminescence, artefact control for SENP inhibitor project, dose response (AID 488920)
Conditions: luminescence interference counterscreen, spectral interferers

Row | SMILES | IC50
1 | COc1ccc(C(=O)c2nccc3cc(OC)c(OC)cc23)cc1OC | > 5 µM
2 | CCCCn1c(NC(=O)c2ccccc2Cl)c(C#N)c2nc3ccccc3nc21 | > 5 µM
3 | Cc1nc(Nc2ccc(C(=O)O)cc2)sc1-c1ccccc1 | 0.325 µM (active)
4 | Cc1ccc(C(=O)NNc2cc(N3CCCC3)nc(N3CCCC3)n2)cc1 | > 5 µM
5 | Oc1[nH]c2ccccc2c1N=Nc1ccc(F)cc1 | 0.888 µM (active)
6 | O=c1oc2c(O)cccc2cc1-c1nc2ccccc2[nH]1 | 0.606 µM (active)
7 | O=C(O)c1ccc(NC2=C/C(=N/S(=O)(=O)c3ccccc3)c3ccccc3C2=O)cc1 | > 5 µM
8 | CCC(C)n1c(NC(=O)c2ccccc2)c(C#N)c2nc3ccccc3nc21 (centres undefined) | > 5 µM
9 | Cc1ccc(S(=O)(=O)/N=C2\C=C(Nc3cccc(C(=O)O)c3)C(=O)c3ccccc32)c(C)c1 | > 5 µM
10 | Cc1ccnc(Nc2nc(-c3ccccc3)cs2)c1 | 0.824 µM (active)
11 | CCN(CC)c1ccc(/C=N/NC(=O)c2ccoc2C)c(O)c1 | 2.53 µM (active)
12 | Cc1ccc(NC2=C/C(=N/S(=O)(=O)c3cccs3)c3ccccc3C2=O)cc1 | > 5 µM
13 | O=C1c2ccccc2-c2nnc(-c3ccc(F)cc3)cc21 | 1.18 µM (active)
14 | Cc1ccc(/C=C/c2nc3ccccc3c(=O)[nH]2)cc1 | 0.403 µM (active)
15 | O=c1[nH]c(Nc2ccccc2)cc2ccccc12 | > 5 µM
16 | CCOc1ccc(/C=C2\CCc3ccccc3C2=O)cc1 | 0.782 µM (active)
17 | COc1cc([N+](=O)[O-])ccc1N/C=C/C(=O)c1cccs1 | 0.458 µM (active)
18 | O=C(O)c1ccc2cc(-c3ccccc3)[nH]c2c1 | 0.471 µM (active)
19 | O=C1/C(=C/c2ccc([N+](=O)[O-])cc2)CCc2ccccc21 | 0.884 µM (active)
20 | C/C(=N\OC(=O)c1ccc(Br)cc1)c1ccccn1 | 0.548 µM (active)
21 | Cc1cc(C)nc(Nc2nc(-c3ccccc3)cs2)n1 | 0.865 µM (active)
22 | COc1cc(C(=O)c2nccc3cc(OC)c(OC)cc23)c([N+](=O)[O-])cc1OC | > 5 µM
23 | CCn1c(O)c(N=Nc2ccc3ccccc3n2)c2ccccc21 | 2.91 µM (active)
24 | Cn1c(-c2ccccc2)cc2onc(-c3ccccc3)c2c1=O | 0.607 µM (active)
